Measurements from PubChem BioAssay (NCI).
Compounds without any hit were thinned out: in the full panel of roughly 79,000, 15% have a hit. Calls of active or inactive are those of the source. No stated cut-off is given here; in the data, active means growth inhibition above about 70%; inactive means the rest.

Assays:
[1] = NCI Yeast Anticancer Drug Screen. Data for the rad52 strain (AID 147);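 further: 0% = growth of vehicle-treated control cultures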; conditions: S. cerevisiae rad52 mutant growth inhibition, hits give high values
Method in brief: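 Screen used a yeast mutant impaired in DNA repair. After compound exposure, growth was measured. Values reflect inhibition compared with vehicle-treated cells.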

[2] = NCI Yeast Anticancer Drug Screen. Data for the wt1 strain (AID 149);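 further: 0% = growth of vehicle-treated wt1 cultures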; conditions: S. cerevisiae wt1 strain (SPY 50644) growth inhibition, hits give high values
Method in brief: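 wt1 strain grown with compound or vehicle; inhibition taken from the growth difference.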

[3] = NCI Yeast Anticancer Drug Screen. Data for the rad50EPP+ strain (AID 151);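 further: 0% = growth of vehicle-treated control cultures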; conditions: S. cerevisiae rad50 mutant strain, hits give high values
Method in brief: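 Exposing the rad50EPP+ strain to each compound, growth was compared with vehicle-only cultures to give inhibition.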

[4] = NCI Yeast Anticancer Drug Screen. Data for the mgt1 strain (AID 153); conditions: S. cerevisiae mgt1 mutant growth inhibition, hits give high values
Method in brief: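 Genetically defined yeast (mgt1) treated with compound; inhibition of growth expressed against vehicle-treated controls.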

[5] = NCI Yeast Anticancer Drug Screen. Data for the rad50 strain (AID 155);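 further: 0% = growth of vehicle-only cultures of the same strain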; conditions: S. cerevisiae rad50 strain growth inhibition, hits give high values
Method in brief: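 DNA repair mutant yeast, compound exposure, growth read-out; inhibition is taken relative to vehicle.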

[6] = NCI Yeast Anticancer Drug Screen. Data for the mec2-1 strain (AID 157); conditions: S. cerevisiae mec2-1 strain, hits give high values
Method in brief: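 Readout is yeast growth inhibition, normalised to vehicle-treated controls, in the mec2-1 strain exposed to compound.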

[7] = NCI Yeast Anticancer Drug Screen. Data for the rad14 strain (AID 159);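 further: 0% = growth of vehicle-treated control cultures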; conditions: S. cerevisiae rad14 strain growth inhibition, hits give high values
Method in brief: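 DNA repair-defective yeast, compound-exposed; % growth inhibition derived by comparison with vehicle-treated controls.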

[8] = NCI Yeast Anticancer Drug Screen. Data for the sgs1 mgt1 strain (AID 161);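 further: 0% = growth of cultures given vehicle only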; conditions: S. cerevisiae sgs1 mgt1 strain, hits give high values
Method in brief: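 Growth of a repair-deficient yeast mutant was monitored after compound treatment and expressed as inhibition relative to vehicle-treated cultures.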

[9] = NCI Yeast Anticancer Drug Screen. Data for the cln2 rad14 strain (AID 165);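 further: 0% = growth equal to vehicle treated cultures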; conditions: S. cerevisiae cln2 rad14 strain, hits give high values
Method in brief: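 Relative to vehicle controls, growth inhibition of compound-treated cln2 rad14 yeast was recorded.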

[10] = NCI Yeast Anticancer Drug Screen. Data for the bub3 strain (AID 167); conditions: S. cerevisiae bub3 mutant strain, hits give high values
Method in brief: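 In this screen, a yeast mutant lacking normal mitotic checkpoint function is challenged with compound. Relative growth versus vehicle gives the inhibition value.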

[11] = NCI Yeast Anticancer Drug Screen. Data for the wt2 strain (AID 169);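 further: 0% = growth of vehicle-treated yeast cultures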; conditions: S. cerevisiae wt2 strain growth inhibition, hits give high values
Method in brief: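 Values express reduction in yeast growth under compound treatment, referenced to vehicle-treated cells.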

[12] = NCI Yeast Anticancer Drug Screen. Data for the mlh1 strain (AID 171);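 further: 0% = growth of vehicle-treated control cultures of the same strain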; conditions: S. cerevisiae mlh1 strain growth inhibition, hits give high values
Method in brief: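 Steps: expose the defined-mutant yeast strain to compound; expose a parallel culture to vehicle; measure growth; express compound effect as inhibition relative to the vehicle culture.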

[13] = NCI Yeast Anticancer Drug Screen. Data for the mlh1 rad18 strain (AID 175); conditions: S. cerevisiae mlh1 rad18 strain growth inhibition, hits give high values
Method in brief: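 Test agents were incubated with a yeast strain of defined genotype (DNA damage repair defect). Inhibition of growth was derived by comparison with vehicle-exposed cultures.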

[14] = NCI Yeast Anticancer Drug Screen. Data for the rad18 strain (AID 177); conditions: S. cerevisiae rad18 mutant growth inhibition, hits give high values
Method in brief: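 A genetically defined yeast mutant impaired in DNA damage repair was treated with test compounds, then its growth was measured against cultures receiving vehicle alone.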

[15] = NCI Yeast Anticancer Drug Screen. Data for the CLN2oe strain (AID 163);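 further: 0% = growth of vehicle-only control cultures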; conditions: S. cerevisiae CLN2oe strain, hits give high values
Method in brief: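 Values reflect how much compound exposure reduced yeast growth, referenced to vehicle-exposed cells. Assay organism is a strain with a defined genetic change affecting cell-cycle control.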

[16] = NCI Yeast Anticancer Drug Screen. Data for the sgs1 strain (AID 173);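 further: 0% = growth of vehicle-only control cultures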; conditions: S. cerevisiae sgs1 mutant, hits give high values
Method in brief: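 Treat defined-mutant yeast with compound; measure growth; calculate inhibition relative to vehicle-treated cells.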

[17] = at 5.0 µM (retest, dose inferred, filed as 0.5)
[18] = at 50.0 µM (retest, dose inferred, filed as 5.0)

Measured: growth inhibition

Fc1ccc(NC(=S)SCc2ccc(Cl)c(Cl)c2)cc1F
active: [1]; at 33.0 µM 89% | [1]; at 100.0 µM 98% | [2]; at 33.0 µM 99% | [2]; at 100.0 µM 98% | [3]; at 33.0 µM 98% | [3]; at 100.0 µM 98% | [4]; at 33.0 µM 97% | [4]; at 100.0 µM 98% | [5]; [18] 98% | [5]; at 50.0 µM 90.3% | [5]; at 100.0 µM 97% | [6]; [18] 98% | [6]; at 50.0 µM 93.2% | [6]; at 100.0 µM 99% | [7]; at 33.0 µM 99% | [7]; at 100.0 µM 98% | [8]; [18] 98% | [8]; at 50.0 µM 90% | [9]; [18] 97% | [9]; at 50.0 µM 90.5% | [10]; at 33.0 µM 98% | [10]; [18] 97% | [10]; at 50.0 µM 90.8% | [10]; at 100.0 µM 98% | [11]; at 33.0 µM 99% | [11]; at 100.0 µM 99% | [12]; at 33.0 µM 99% | [12]; at 100.0 µM 98% | [13]; [18] 97% | [13]; at 50.0 µM 90.6% | [14]; at 33.0 µM 98% | [14]; at 100.0 µM 98%
inactive: [1]; at 1.2 µM -6% | [1]; at 3.7 µM -8% | [1]; at 11.0 µM 17% | [2]; at 1.2 µM -4% | [2]; at 3.7 µM 12% | [2]; at 11.0 µM 33% | [3]; at 1.2 µM -2% | [3]; at 3.7 µM 25% | [3]; at 11.0 µM 60% | [4]; at 1.2 µM -3% | [4]; at 3.7 µM -4% | [4]; at 11.0 µM 0% | [5]; at 1.2 µM -15% | [5]; at 3.7 µM -9% | [5]; [17] 66% | [5]; at 11.0 µM 45% | [5]; at 33.0 µM -12% | [6]; at 1.2 µM -4% | [6]; at 3.7 µM -4% | [6]; [17] 18% | [6]; at 11.0 µM -4% | [6]; at 33.0 µM 60% | [7]; at 1.2 µM 3% | [7]; at 3.7 µM 5% | [7]; at 11.0 µM 24% | [8]; [17] 25% | [9]; [17] -2% | [10]; at 1.2 µM -2% | [10]; at 3.7 µM -4% | [10]; [17] 1% | [10]; at 11.0 µM 21% | [11]; at 1.2 µM 10% | [11]; at 3.7 µM 13% | [11]; at 11.0 µM 64% | [12]; at 1.2 µM -13% | [12]; at 3.7 µM -7% | [12]; at 11.0 µM 27% | [13]; [17] 33% | [14]; at 1.2 µM -9% | [14]; at 3.7 µM -6% | [14]; at 11.0 µM 30%

CN(C)c1nc2sc3c(c2c(=O)o1)CCCC3
active: [10]; [18] 92% | [10]; at 50.0 µM 75.2% | [13]; [18] 90%
inactive: [1]; at 1.2 µM 2% | [1]; at 3.7 µM 5% | [1]; at 11.0 µM 6% | [1]; at 33.0 µM 26% | [1]; at 100.0 µM 36% | [2]; at 1.2 µM -5% | [2]; at 3.7 µM -4% | [2]; at 11.0 µM -4% | [2]; at 33.0 µM 8% | [2]; at 100.0 µM 32% | [3]; at 1.2 µM 13% | [3]; at 3.7 µM 14% | [3]; at 11.0 µM 21% | [3]; at 33.0 µM 23% | [3]; at 100.0 µM 22% | [4]; at 1.2 µM -5% | [4]; at 3.7 µM -7% | [4]; at 11.0 µM 0% | [4]; at 33.0 µM 16% | [4]; at 100.0 µM 31% | [5]; at 1.2 µM 3% | [5]; at 3.7 µM 6% | [5]; [17] -4% | [5]; at 11.0 µM -13% | [5]; at 33.0 µM 29% | [5]; [18] 43% | [5]; at 50.0 µM 68.9% | [5]; at 100.0 µM 45% | [6]; at 1.2 µM 1% | [6]; at 3.7 µM -1% | [6]; [17] -4% | [6]; at 11.0 µM 0% | [6]; at 33.0 µM 26% | [6]; [18] 29% | [6]; at 50.0 µM 27.9% | [6]; at 100.0 µM 39% | [7]; at 1.2 µM 1% | [7]; at 3.7 µM -3% | [7]; at 11.0 µM 3% | [7]; at 33.0 µM 27% | [7]; at 100.0 µM 45% | [15]; at 1.2 µM 1% | [15]; at 3.7 µM -1% | [15]; at 11.0 µM -2% | [15]; at 33.0 µM 26% | [15]; at 100.0 µM 40% | [9]; [17] 26% | [9]; [18] 13% | [9]; at 50.0 µM -6.65% | [10]; at 1.2 µM 27% | [10]; at 3.7 µM 39% | [10]; [17] 39% | [10]; at 11.0 µM 44% | [10]; at 33.0 µM 55% | [10]; at 100.0 µM 69% | [11]; at 1.2 µM -1% | [11]; at 3.7 µM 0% | [11]; at 11.0 µM 1% | [11]; at 33.0 µM 26% | [11]; at 100.0 µM 35% | [12]; at 1.2 µM -3% | [12]; at 3.7 µM -4% | [12]; at 11.0 µM -2% | [12]; at 33.0 µM 26% | [12]; at 100.0 µM 31% | [16]; at 1.2 µM -3% | [16]; at 3.7 µM -4% | [16]; at 11.0 µM -1% | [16]; at 33.0 µM 19% | [16]; at 100.0 µM 36% | [13]; [17] -9% | [13]; at 50.0 µM 50.6% | [14]; at 1.2 µM 0% | [14]; at 3.7 µM 1% | [14]; at 11.0 µM 3% | [14]; at 33.0 µM 18% | [14]; at 100.0 µM 48%
